According to PMC7862700, “An all-to-all approach to the identification of sequence-specific readers for epigenetic DNA modifications on cytosine”:

Experiments:
Test in all cases: DAPPL (digital affinity profiling via proximity ligation, sequencing); 10 mM Tris-HCl pH 7.5, 50 mM NaCl, 1 mM DTT, 4% glycerol, room temperature, 30 min; GST-TFs on glutathione beads, 16-mer random dsDNA library, 0.1% formaldehyde crosslink after washing; high values mean tight binding
FLI1 = target: T1, FLI1 (Homo sapiens, UniProt Q01543 1-452); settings: protein: recombinant; tags: N-terminal GST; dsDNA, one strand shown
T1 sequence: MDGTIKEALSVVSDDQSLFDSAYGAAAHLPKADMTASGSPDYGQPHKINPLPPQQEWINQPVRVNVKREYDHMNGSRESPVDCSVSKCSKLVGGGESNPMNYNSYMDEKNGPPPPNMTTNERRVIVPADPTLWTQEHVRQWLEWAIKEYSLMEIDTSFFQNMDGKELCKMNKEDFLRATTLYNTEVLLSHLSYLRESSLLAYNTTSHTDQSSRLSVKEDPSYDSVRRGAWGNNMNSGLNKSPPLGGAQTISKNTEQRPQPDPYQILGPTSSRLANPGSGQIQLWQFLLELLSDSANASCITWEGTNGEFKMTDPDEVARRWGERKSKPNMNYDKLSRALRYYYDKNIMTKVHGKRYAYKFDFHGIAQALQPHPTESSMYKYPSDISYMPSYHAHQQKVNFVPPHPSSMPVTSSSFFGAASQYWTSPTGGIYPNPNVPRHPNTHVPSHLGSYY
In short: (§1)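 Pools of DNA-barcoded human transcription factors, expressed in yeast as GST fusions on glutathione beads and combined with a tag-only sample, were incubated with 200 nmole of a 16-mer random double-stranded DNA library. Incubation took 30 min at room temperature in Tris/NaCl/DTT/glycerol buffer and was followed by washing, 0.1% formaldehyde crosslinking, proximity ligation (BsaI/T4 ligase, 1 h, 37 °C), PCR amplification and sequencing on an Illumina NextSeq500. Binding signal is the ratio of a hexamer's read frequency for a factor to its frequency for the tag-only sample.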

ELK1 = target: T2, ELK1 (Homo sapiens, UniProt P19419 1-428); settings: protein: recombinant; tags: N-terminal GST; dsDNA, one strand shown
T2 sequence: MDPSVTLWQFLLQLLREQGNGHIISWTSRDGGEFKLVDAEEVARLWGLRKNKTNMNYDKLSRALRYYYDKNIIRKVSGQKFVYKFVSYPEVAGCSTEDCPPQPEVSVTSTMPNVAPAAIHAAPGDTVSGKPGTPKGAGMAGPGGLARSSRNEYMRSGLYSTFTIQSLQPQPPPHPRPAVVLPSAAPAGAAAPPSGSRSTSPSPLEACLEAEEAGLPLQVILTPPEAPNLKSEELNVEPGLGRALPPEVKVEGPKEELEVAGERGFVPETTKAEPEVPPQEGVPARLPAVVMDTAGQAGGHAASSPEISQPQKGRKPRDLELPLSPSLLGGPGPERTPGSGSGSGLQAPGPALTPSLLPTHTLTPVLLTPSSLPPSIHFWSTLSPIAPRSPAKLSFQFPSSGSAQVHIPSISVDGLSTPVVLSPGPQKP
In short: as §1

GABPA = target: T3, GABPA (Homo sapiens, UniProt Q06546 1-454); settings: protein: recombinant; tags: N-terminal GST; dsDNA, one strand shown
T3 sequence: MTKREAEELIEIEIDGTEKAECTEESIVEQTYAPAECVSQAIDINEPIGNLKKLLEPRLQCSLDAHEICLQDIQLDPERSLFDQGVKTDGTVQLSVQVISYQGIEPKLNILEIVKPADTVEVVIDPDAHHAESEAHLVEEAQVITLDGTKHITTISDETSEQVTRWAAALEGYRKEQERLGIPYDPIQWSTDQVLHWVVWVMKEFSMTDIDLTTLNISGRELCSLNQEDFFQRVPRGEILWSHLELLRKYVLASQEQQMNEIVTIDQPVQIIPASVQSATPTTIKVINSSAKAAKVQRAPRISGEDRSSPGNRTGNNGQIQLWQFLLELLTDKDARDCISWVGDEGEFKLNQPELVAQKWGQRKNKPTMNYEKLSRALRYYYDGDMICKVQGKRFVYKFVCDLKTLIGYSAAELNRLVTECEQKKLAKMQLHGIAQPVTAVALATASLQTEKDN
In short: as §1

ERG = target: T4, ERG (Homo sapiens, UniProt P11308 1-479); settings: protein: recombinant; tags: N-terminal GST; dsDNA, one strand shown
T4 sequence: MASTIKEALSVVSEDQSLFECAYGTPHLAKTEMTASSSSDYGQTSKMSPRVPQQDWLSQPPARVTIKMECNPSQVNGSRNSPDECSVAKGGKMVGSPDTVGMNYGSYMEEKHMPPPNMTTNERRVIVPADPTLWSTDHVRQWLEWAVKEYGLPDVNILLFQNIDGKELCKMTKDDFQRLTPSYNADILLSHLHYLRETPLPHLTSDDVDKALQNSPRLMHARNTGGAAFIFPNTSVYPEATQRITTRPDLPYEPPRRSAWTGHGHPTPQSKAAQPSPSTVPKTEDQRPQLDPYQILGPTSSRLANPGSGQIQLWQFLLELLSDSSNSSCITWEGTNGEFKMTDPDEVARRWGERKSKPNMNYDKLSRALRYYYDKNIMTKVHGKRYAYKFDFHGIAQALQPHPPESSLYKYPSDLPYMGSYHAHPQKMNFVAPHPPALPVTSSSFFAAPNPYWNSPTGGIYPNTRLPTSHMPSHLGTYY
In short: as §1

ELF1 = ELF1 (Homo sapiens, UniProt P32519 1-619); settings: protein: recombinant; tags: N-terminal GST; dsDNA, one strand shown
In short: as §1

EHF = target: T5, EHF (Homo sapiens, UniProt Q9NZC4 1-300); settings: protein: recombinant; tags: N-terminal GST; dsDNA, one strand shown
T5 sequence: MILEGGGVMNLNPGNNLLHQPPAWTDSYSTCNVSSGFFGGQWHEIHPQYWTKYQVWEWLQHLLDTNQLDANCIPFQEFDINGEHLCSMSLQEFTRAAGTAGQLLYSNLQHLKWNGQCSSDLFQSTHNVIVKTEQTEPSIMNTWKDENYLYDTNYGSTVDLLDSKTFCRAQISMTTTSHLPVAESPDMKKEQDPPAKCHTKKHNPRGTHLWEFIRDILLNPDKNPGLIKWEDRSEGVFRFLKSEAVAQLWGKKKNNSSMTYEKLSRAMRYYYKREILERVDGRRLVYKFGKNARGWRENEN
In short: as §1

SPI1 = SPI1 (Homo sapiens, UniProt P17947 1-270); settings: protein: recombinant; tags: N-terminal GST; dsDNA, one strand shown
In short: as §1

SPIB = SPIB (Homo sapiens, UniProt Q01892 1-262); settings: protein: recombinant; tags: N-terminal GST; dsDNA, one strand shown
In short: as §1

ELK3 = target: T6, ELK3 (Homo sapiens, UniProt P41970 1-407); settings: protein: recombinant; tags: N-terminal GST; dsDNA, one strand shown
T6 sequence: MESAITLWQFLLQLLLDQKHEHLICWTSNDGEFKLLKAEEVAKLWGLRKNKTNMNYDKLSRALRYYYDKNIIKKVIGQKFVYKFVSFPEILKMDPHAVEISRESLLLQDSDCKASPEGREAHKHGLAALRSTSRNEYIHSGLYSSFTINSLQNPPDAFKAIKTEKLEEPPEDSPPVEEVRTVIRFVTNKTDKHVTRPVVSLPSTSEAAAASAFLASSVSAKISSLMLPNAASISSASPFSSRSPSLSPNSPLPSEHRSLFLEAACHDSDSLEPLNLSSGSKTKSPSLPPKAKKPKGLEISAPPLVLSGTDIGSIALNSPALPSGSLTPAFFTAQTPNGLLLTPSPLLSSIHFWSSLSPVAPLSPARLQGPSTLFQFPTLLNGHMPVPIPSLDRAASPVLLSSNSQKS
In short: as §1

FEV = target: T7, FEV (Homo sapiens, UniProt Q99581 1-238); settings: protein: recombinant; tags: N-terminal GST; dsDNA, one strand shown
T7 sequence: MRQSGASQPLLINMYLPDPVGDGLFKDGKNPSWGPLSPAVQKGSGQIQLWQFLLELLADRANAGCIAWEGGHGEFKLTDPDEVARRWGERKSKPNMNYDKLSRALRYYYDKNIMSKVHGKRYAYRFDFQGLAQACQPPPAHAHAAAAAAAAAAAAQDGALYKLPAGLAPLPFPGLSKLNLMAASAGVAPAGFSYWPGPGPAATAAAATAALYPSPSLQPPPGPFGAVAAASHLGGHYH
In short: as §1

ETV5 = ETV5 (Homo sapiens, UniProt P41161 1-510); settings: protein: recombinant; tags: N-terminal GST; dsDNA, one strand shown
In short: as §1

HSF1 = HSF1 (Homo sapiens, UniProt Q00613 1-529); settings: protein: recombinant; tags: N-terminal GST; chain copies: 3; dsDNA, one strand shown
In short: as §1

SPIC = target: T8, SPIC (Homo sapiens, UniProt Q8N5J4 1-248); settings: protein: recombinant; tags: N-terminal GST; dsDNA, one strand shown
T8 sequence: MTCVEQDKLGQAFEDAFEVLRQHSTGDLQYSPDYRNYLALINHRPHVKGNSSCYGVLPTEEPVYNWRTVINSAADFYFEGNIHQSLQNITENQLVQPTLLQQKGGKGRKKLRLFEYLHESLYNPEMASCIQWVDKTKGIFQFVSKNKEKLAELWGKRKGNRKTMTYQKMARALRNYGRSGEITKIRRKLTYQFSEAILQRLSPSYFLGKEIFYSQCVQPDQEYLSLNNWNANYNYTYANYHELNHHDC
In short: as §1

ELF4 = ELF4 (Homo sapiens, UniProt Q99607 1-663); settings: protein: recombinant; tags: N-terminal GST; dsDNA, one strand shown
In short: as §1

ELK4 = target: T9, ELK4 (Homo sapiens, UniProt P28324-2 1-405); settings: protein: recombinant; tags: N-terminal GST; dsDNA, one strand shown
T9 sequence: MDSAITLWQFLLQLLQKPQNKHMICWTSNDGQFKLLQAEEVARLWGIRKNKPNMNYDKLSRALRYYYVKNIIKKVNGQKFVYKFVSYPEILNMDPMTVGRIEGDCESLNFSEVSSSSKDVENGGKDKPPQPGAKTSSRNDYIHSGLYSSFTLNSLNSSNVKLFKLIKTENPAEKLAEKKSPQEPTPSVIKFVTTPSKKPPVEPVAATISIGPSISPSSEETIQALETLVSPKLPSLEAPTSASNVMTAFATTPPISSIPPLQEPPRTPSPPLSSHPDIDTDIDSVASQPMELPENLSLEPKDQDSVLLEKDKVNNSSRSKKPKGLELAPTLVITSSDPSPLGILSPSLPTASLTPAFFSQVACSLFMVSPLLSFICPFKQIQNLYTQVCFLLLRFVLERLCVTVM
In short: as §1

ETV2 = target: T10, ETV2 (Homo sapiens, UniProt O00321 1-342); settings: protein: recombinant; tags: N-terminal GST; dsDNA, one strand shown
T10 sequence: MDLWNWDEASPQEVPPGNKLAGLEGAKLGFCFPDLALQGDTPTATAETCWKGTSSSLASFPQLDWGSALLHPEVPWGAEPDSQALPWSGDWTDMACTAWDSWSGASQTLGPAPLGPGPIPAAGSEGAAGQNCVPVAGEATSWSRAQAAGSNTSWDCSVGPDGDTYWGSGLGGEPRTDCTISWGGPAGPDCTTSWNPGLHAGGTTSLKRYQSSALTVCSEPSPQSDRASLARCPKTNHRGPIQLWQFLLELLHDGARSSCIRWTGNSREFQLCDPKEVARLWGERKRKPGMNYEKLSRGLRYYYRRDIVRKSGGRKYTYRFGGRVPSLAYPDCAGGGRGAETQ
In short: as §1

ELF3 = target: T11, ELF3 (Homo sapiens, UniProt P78545 1-371); settings: protein: recombinant; tags: N-terminal GST; dsDNA, one strand shown
T11 sequence: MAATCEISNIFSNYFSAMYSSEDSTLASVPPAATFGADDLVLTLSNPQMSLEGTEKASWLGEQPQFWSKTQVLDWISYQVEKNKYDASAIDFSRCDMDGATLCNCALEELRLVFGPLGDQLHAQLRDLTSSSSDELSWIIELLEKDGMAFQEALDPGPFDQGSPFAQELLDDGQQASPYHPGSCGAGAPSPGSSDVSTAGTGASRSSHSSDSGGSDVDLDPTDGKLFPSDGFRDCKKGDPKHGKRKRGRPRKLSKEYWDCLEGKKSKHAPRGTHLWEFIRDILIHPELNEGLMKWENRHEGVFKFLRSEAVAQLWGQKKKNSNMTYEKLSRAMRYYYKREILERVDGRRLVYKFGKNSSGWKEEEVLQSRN
In short: as §1

CRX = CRX (Homo sapiens, UniProt O43186 1-299); settings: protein: recombinant; tags: N-terminal GST; dsDNA, one strand shown
In short: as §1

ETV1 = ETV1 (Homo sapiens, UniProt P50549 1-477); settings: protein: recombinant; tags: N-terminal GST; dsDNA, one strand shown
In short: as §1

Chain of CRX (O43186 whole entry): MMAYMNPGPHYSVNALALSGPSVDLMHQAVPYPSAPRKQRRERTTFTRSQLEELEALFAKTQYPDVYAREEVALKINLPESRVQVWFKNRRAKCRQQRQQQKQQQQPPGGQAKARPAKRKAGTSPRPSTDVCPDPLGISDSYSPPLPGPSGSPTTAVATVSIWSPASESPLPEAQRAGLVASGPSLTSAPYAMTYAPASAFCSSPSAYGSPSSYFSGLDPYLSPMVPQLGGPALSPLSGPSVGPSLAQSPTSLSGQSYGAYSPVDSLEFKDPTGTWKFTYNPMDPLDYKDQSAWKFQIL
Chain of ETV1 (P50549 whole entry): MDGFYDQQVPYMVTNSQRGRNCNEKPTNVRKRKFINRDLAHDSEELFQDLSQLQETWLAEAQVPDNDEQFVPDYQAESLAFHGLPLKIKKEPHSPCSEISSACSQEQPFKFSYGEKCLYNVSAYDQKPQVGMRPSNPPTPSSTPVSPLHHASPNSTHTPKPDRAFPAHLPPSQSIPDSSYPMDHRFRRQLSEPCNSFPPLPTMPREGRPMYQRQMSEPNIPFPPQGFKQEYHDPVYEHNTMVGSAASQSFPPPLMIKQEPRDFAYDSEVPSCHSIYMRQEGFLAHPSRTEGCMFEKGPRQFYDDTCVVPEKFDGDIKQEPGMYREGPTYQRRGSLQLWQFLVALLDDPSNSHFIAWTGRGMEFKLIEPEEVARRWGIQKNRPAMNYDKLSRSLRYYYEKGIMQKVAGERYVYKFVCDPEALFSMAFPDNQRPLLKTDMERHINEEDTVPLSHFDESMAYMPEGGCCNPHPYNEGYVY
Chain of HSF1 (Q00613 whole entry): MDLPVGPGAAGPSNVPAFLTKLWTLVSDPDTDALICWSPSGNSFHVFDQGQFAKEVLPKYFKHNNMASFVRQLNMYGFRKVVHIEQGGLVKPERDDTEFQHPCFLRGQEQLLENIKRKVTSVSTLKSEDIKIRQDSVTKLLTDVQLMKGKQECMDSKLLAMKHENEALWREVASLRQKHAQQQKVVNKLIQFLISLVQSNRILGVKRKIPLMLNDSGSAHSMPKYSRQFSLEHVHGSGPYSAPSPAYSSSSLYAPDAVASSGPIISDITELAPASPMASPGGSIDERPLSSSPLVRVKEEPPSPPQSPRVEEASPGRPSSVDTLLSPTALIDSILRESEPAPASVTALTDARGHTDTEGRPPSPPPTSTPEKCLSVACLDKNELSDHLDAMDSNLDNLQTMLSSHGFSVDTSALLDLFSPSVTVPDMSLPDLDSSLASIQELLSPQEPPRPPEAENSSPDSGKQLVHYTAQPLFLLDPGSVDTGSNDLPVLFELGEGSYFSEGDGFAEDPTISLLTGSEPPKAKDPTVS
Chain of SPIB (Q01892 whole entry): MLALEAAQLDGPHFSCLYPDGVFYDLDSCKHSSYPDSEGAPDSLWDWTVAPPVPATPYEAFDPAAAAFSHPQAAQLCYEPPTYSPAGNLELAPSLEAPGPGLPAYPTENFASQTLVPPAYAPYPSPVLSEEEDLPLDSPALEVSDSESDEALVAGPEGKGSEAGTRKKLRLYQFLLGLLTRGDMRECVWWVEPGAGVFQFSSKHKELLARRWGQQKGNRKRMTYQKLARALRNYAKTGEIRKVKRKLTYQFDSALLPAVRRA
Chain of ELF1 (P32519 whole entry): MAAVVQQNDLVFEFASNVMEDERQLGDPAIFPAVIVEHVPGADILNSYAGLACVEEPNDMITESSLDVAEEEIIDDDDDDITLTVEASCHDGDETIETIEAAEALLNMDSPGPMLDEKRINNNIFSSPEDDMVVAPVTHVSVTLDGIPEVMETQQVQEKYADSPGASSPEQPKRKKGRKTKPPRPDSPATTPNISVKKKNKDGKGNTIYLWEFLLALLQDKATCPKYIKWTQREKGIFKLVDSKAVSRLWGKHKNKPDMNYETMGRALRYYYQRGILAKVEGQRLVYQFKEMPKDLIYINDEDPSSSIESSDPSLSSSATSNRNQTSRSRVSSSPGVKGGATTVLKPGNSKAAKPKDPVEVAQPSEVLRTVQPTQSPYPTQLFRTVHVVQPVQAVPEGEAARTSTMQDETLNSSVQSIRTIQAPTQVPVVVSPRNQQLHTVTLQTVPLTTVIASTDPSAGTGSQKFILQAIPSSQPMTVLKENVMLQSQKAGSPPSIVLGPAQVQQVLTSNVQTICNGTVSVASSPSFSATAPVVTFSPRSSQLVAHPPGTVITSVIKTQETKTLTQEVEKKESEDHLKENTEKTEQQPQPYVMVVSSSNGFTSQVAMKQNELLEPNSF
Chain of ELF4 (Q99607 whole entry): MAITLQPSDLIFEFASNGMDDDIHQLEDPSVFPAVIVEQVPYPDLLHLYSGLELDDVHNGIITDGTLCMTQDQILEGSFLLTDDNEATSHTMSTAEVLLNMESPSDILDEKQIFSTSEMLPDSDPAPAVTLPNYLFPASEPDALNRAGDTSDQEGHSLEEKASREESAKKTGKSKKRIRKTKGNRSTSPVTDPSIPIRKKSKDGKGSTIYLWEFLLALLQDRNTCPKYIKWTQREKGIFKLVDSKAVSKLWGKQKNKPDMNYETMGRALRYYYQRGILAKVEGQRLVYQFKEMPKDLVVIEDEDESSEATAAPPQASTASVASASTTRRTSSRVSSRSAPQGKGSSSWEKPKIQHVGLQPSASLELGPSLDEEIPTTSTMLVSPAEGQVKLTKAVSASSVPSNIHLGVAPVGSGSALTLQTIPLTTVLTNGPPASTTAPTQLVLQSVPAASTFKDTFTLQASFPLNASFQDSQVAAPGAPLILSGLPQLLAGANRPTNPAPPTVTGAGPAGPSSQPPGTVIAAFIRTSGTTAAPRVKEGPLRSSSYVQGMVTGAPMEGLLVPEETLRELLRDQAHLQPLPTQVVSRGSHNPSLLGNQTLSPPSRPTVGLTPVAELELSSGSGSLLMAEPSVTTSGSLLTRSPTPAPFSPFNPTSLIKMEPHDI
Chain of ETV5 (P41161 whole entry): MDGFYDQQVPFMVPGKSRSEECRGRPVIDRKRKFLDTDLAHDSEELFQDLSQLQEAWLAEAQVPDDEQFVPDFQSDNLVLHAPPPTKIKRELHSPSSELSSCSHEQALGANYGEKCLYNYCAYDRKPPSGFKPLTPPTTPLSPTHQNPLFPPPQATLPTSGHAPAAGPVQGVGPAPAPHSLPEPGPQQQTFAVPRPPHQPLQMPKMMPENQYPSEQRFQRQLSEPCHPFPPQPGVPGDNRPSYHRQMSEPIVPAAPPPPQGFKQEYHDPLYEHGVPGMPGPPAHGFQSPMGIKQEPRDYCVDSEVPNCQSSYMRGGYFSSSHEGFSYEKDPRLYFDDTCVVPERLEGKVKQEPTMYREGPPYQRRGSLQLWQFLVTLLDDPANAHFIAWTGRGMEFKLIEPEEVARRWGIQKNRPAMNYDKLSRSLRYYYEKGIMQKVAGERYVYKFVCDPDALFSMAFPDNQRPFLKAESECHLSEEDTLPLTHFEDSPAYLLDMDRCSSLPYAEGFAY

## GCTCAT
FLI1
  binding signal: 1.23 fold enrichment (6-mer frequency, TF over GST control)
ELK1
  binding signal: 1.29 fold enrichment (6-mer frequency, TF over GST control)
GABPA
  binding signal: 1.23 fold enrichment (6-mer frequency, TF over GST control)
ERG
  binding signal: 1.32 fold enrichment (6-mer frequency, TF over GST control)
ELF1
  binding signal: 1.36 fold enrichment (6-mer frequency, TF over GST control)
EHF
  binding signal: 1.26 fold enrichment (6-mer frequency, TF over GST control)
SPI1
  binding signal: 1.21 fold enrichment (6-mer frequency, TF over GST control)
SPIB
  binding signal: 1.31 fold enrichment (6-mer frequency, TF over GST control)
ELK3
  binding signal: 1.16 fold enrichment (6-mer frequency, TF over GST control)
FEV
  binding signal: 1.2 fold enrichment (6-mer frequency, TF over GST control)
ETV5
  binding signal: 1.19 fold enrichment (6-mer frequency, TF over GST control)
HSF1
  binding signal: 1.15 fold enrichment (6-mer frequency, TF over GST control)
SPIC
  binding signal: 1.32 fold enrichment (6-mer frequency, TF over GST control)
ELF4
  binding signal: 1.18 fold enrichment (6-mer frequency, TF over GST control)
ELK4
  binding signal: 1.3 fold enrichment (6-mer frequency, TF over GST control)
ETV2
  binding signal: 1.39 fold enrichment (6-mer frequency, TF over GST control)
ELF3
  binding signal: 1.34 fold enrichment (6-mer frequency, TF over GST control)
CRX
  binding signal: 1.35 fold enrichment (6-mer frequency, TF over GST control)
ETV1
  binding signal: 1.22 fold enrichment (6-mer frequency, TF over GST control)
